The list is not random: actives were taken first. Their share in the collection is about 0.48%.
LRH-1 inv ag: NR5A2 inverse agonism in reporter assay. inhibition, % at 3.6 µM. HEK293T StAR-luciferase reporter, LRH-1 transfected, 24 h. AID 602396. hit rate 0.13% among 360,000. O00482;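 active means inhibition above the mean inhibition of all tested compounds plus 3 SD, cut at about 73% in these data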
SRC2 inh: human SRC2 (NCOA2) inhibition; HEK293 GAL4-SRC2 luciferase reporter, luminescence; hit rate 0.17% among 370,000; Q15596; AID 651957; inhibition, % at 9 µM;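 active means inhibition above the mean inhibition of all tested compounds plus 3 SD, set per campaign, cut at about 52% in these data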
LGR2 antag: Drosophila LGR2 receptor signaling inhibition; HEK293 LGR2, CRE-luciferase, bursicon-stimulated, 4 h; inhibition, % at 9.99 µM; hit rate 0.35% among 380,000;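 active means drop in luminescence signal, shown as inhibition above about 50% in the replicate tests, limit read from the data, passing the limit was not always enough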;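 further: agonist challenge used bursicon conditioned medium at about half maximal strength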
NCOA3 inh: human NCOA3 inhibition; Q9Y6Q9; AID 588352; inhibition, % at 3.6 µM; HEK293 GAL4-SRC3 luciferase reporter, luminescence; hit rate 0.17% among 360,000;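 active means inhibition above a per-campaign cutoff, the mean of all compounds plus 3 SD, cut at about 60% in these data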;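 further: higher means less SRC3-driven luciferase light from the GAL4 reporter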
NCOA1 inh: inhibitors of human steroid receptor coactivator 1 (SRC1); Q15788; HEK293 GAL4-SRC1 luciferase reporter, luminescence; inhibition, % at 3.6 µM; hit rate 0.12% among 360,000; AID 588354;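 active means inhibition above the campaign mean plus 3 SD, with each screening campaign given its own cutoff, cut at about 60% in these data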
Large screens that a line does not name were inactive.

O=C(CCCc1nc2ccccc2s1)Nc1nccs1	none (no result: LGR2 antag)
N#CC(c1ccc(Cl)cc1)c1ccc2c(C(F)(F)F)cc(C(F)(F)F)nc2n1 (centres undefined)	NCOA3 inh 76.3, NCOA1 inh 65.5 (no result: LGR2 antag)
COc1ccc(NC(=O)c2noc3c2CCC3)cc1	none (no result: LGR2 antag)
CN(C)CC(=O)N[C@H]1C=C[C@H](CC(=O)O)O[C@@H]1CO	none (no result: LRH-1 inv ag, SRC2 inh, NCOA3 inh, NCOA1 inh)
Cc1onc(-c2ccccc2)c1C(=O)NC(=S)NNC(=O)c1ccccc1O	LRH-1 inv ag 90.3, NCOA3 inh 75.7, NCOA1 inh 64.1
COc1cccc2c1C(=O)c1c(O)c3c(c(O)c1C2=O)CC(O)(C(C)=O)CC3OC1CC(N(C)C)C(O)C(C)O1 (centres undefined)	LRH-1 inv ag 97, SRC2 inh 55, LGR2 antag 101, NCOA3 inh 85, NCOA1 inh 75
COC(=O)CCn1nnc(-c2ccc(C(C)C)cc2)n1	SRC2 inh 86 (no result: LGR2 antag)
COC(=O)C1=C(CN2CCCc3ccccc32)NC(=O)NC1c1ccc(F)cc1 (centres undefined)	LRH-1 inv ag 90.8, SRC2 inh 84.6, NCOA3 inh 84.3, NCOA1 inh 87.0
COc1cccc2c1C(=O)c1c(O)c3c(c(O)c1C2=O)C[C@@](O)(C(=O)CO)C[C@@H]3OC1CC(N)C(O)C(C)O1 (some centres undefined)	LRH-1 inv ag 78 (no result: LGR2 antag)
N/C(=N\OC(=O)c1ccc(Cl)cc1[N+](=O)[O-])c1ccccn1	none
Cc1cc(C)nc(-n2nc(C)cc2Nc2ccccc2)n1	LRH-1 inv ag 75.1 (no result: LGR2 antag)
CCC(=O)Nc1ccc(NC(=O)c2oc3ccccc3c2C)cc1	SRC2 inh 58
C[C@@H]1CN([C@@H](C)CO)C(=O)Cc2cc(N(C)C)ccc2O[C@@H]1CN(C)C(=O)Nc1ccc(C(F)(F)F)cc1	none (no result: LRH-1 inv ag, SRC2 inh, NCOA3 inh, NCOA1 inh)
CC(=C\c1ccccc1)/C=C1/SC(=S)N(CCCC(=O)O)C1=O	SRC2 inh 53
Cc1ccccc1C(=O)N/N=C/c1ccccn1	LGR2 antag 57
Cc1ccc(Nc2nc(-c3ccccc3)cs2)nc1	LGR2 antag 60.0
C[C@@H]1CN([C@H](C)CO)C(=O)c2cc(NC(=O)C3CCCCC3)ccc2O[C@@H](C)CCCCO[C@@H]1CN(C)Cc1ccc(C(F)(F)F)cc1	none (no result: LRH-1 inv ag, SRC2 inh, NCOA3 inh, NCOA1 inh)
Clc1cccc(-c2nc(-c3ccccn3)no2)c1	none (no result: LGR2 antag)
O=C(C[C@@H]1C[C@@H]2c3cc(NC(=O)c4ccc5c(c4)OCO5)ccc3O[C@@H]2[C@@H](CO)O1)NCc1ccc(Oc2ccccc2)cc1	LGR2 antag 68.1 (no result: LRH-1 inv ag, SRC2 inh, NCOA3 inh, NCOA1 inh)
O=C(N[C@H]1CC[C@@H](CCn2cc(C3(O)CCCC3)nn2)O[C@H]1CO)C1CCCCC1	none (no result: LRH-1 inv ag, SRC2 inh, NCOA3 inh, NCOA1 inh)
CC(C)Oc1ccc(C(=O)Nc2nnc(SCC(=O)N3CCOCC3)s2)cc1	LGR2 antag 74.1
COCC(=O)Nc1ccc2c(c1)OC[C@@H](C)N(Cc1ccccc1F)C[C@H](C)[C@@H](OC)CN(C)C2=O	none (no result: LRH-1 inv ag, SRC2 inh, NCOA3 inh, NCOA1 inh)
O=C(N/N=C\c1ccccn1)c1ccccc1O	none (no result: LGR2 antag)
CCN1/C(=C\c2ccc3cc(C)ccc3[n+]2CC)Sc2cc(C)c(C)cc21	none
C/C=C/c1ccc2c(c1)O[C@@H](CN(C)C(=O)C1CC1)[C@@H](C)CN([C@H](C)CO)S2(=O)=O	none (no result: LRH-1 inv ag, SRC2 inh, NCOA3 inh, NCOA1 inh)
CC(C)(C)OC(=O)CC[C@@H](C(=O)NCCCCCCCCCCC(=O)N1CCN(C(=O)OC(C)(C)C)CC1)n1cc(CCCCCNC(=O)OC(C)(C)C)nn1	none
C=CC[n+]1c(/C=C2\C=Cc3cc(C)ccc3N2CC)ccc2ccccc21	LRH-1 inv ag 89, NCOA3 inh 71
Cc1noc(C)c1NC(=O)Nc1ccc2c(c1)C(=O)N([C@H](C)CO)C[C@H](C)[C@@H](CN(C)Cc1ccccc1)OCCCC[C@H](C)O2	none (no result: LRH-1 inv ag, SRC2 inh, NCOA3 inh, NCOA1 inh)
O=C1C=CC2(O[C@H](c3ccccc3)[C@@H](c3ccccc3)O2)[C@H](Sc2ccccc2O)C1	LGR2 antag 98.7
CCc1ccc(S(=O)(=O)/N=C2\C=C(Nc3ccc(C(=O)O)cc3)C(=O)c3ccccc32)cc1	LGR2 antag 103
N#Cc1c(NC(=O)CSc2ncn[nH]2)sc2c1CCCC2	SRC2 inh 75 (no result: LGR2 antag)
O=C1C(Cl)=C(N2CCC(C(=O)O)CC2)C(=O)c2ccccc21	none (no result: SRC2 inh, LGR2 antag)
CCN(CC)c1ccc(/C=C/c2ccc3ccc(OC)cc3[n+]2CC)cc1	LRH-1 inv ag 74
N#C[C@@H]1[C@H](c2ccccc2C2=CCCC2)[C@@H](CO)N1C(=O)CN1CCOCC1	none (no result: LRH-1 inv ag, SRC2 inh, NCOA3 inh, NCOA1 inh)
NC(=S)N1OC[C@@H]2COc3ccc4ccccc4c3[C@@H]21	SRC2 inh 54 (no result: LGR2 antag)
COc1ccccc1C(=O)Nc1ccc2c(c1)OC[C@H](C)N(C)C[C@@H](C)[C@@H](OC)CN(C)C2=O	none (no result: LRH-1 inv ag, SRC2 inh, NCOA3 inh, NCOA1 inh)
CC1CCc2c(sc(NC(=O)CSc3ncn[nH]3)c2C#N)C1 (centres undefined)	SRC2 inh 82
CCCCCC[n+]1ccccc1/C=C/c1ccc(N(C)C)cc1	LRH-1 inv ag 98, NCOA3 inh 82, NCOA1 inh 72
Cc1ccc(NC2=C/C(=N/S(=O)(=O)c3cccs3)c3ccccc3C2=O)cc1	NCOA3 inh 73 (no result: LGR2 antag)
N#Cc1cc2c(nc1SC1CC(=O)N(c3ccccc3)C1=O)CCC2 (centres undefined)	NCOA3 inh 77.4 (no result: SRC2 inh, LGR2 antag)
CCCNC(=O)N1C[C@H](O)COC[C@@H]2O[C@H](CC(=O)NCc3ccncn3)CC[C@H]21	none (no result: LRH-1 inv ag, SRC2 inh, NCOA3 inh, NCOA1 inh)
C[C@H]1CN([C@@H](C)CO)S(=O)(=O)c2ccc(C#CC(C)(C)O)cc2O[C@@H]1CN(C)C(=O)C1CC1	none (no result: LRH-1 inv ag, SRC2 inh, NCOA3 inh, NCOA1 inh)
C[C@H](CO)N1C[C@H](C)[C@@H](CN(C)Cc2ccc3c(c2)OCO3)OCCCC[C@H](C)Oc2ccc(N(C)C)cc2C1=O	none (no result: LRH-1 inv ag, SRC2 inh, NCOA3 inh, NCOA1 inh)
CC(C)(C)OC(=O)NCCCCCc1cn([C@@H](CO)C(=O)NCCCCCCCCCCC(=O)N2CCN(C(=O)OC(C)(C)C)CC2)nn1	SRC2 inh 54, NCOA3 inh 72 (no result: LGR2 antag)
Cc1ccccc1S(=O)(=O)N1[C@H](C#N)[C@@H](c2ccc(C#CC3CCCCC3)cc2)[C@@H]1CO	none (no result: LRH-1 inv ag, SRC2 inh, NCOA3 inh, NCOA1 inh)
COc1ccc(-c2csc(NC(=O)c3ccccc3NS(=O)(=O)c3ccc(F)c(F)c3)n2)cc1	LRH-1 inv ag 87.0, NCOA3 inh 78.7, NCOA1 inh 64.3
Cc1nnsc1C(=O)N/N=C/c1ccc2ccccc2c1O	NCOA3 inh 83.8, NCOA1 inh 81.5
CO[C@@H]1CN(C)C(=O)c2ccc(NC(=O)C3CC3)cc2OC[C@@H](C)N(C(=O)c2ccccc2F)C[C@@H]1C	none (no result: LRH-1 inv ag, SRC2 inh, NCOA3 inh, NCOA1 inh)
CN(C)c1ccc(Sc2ccc3nc(N)nc(N)c3c2)cc1	LRH-1 inv ag 74.2
CC(C)=CC(O)C/C(C)=C/COc1ccc2ccc(=O)oc2c1 (centres undefined)	LRH-1 inv ag 84.7, NCOA3 inh 63.2 (no result: LGR2 antag)
CCCNC(=O)Nc1ccc2c(c1)OC[C@H](C)N(CCC)C[C@@H](C)[C@H](OC)CN(C)C2=O	none (no result: LRH-1 inv ag, SRC2 inh, NCOA3 inh, NCOA1 inh)
CC1=NN(C(N)=S)C(=O)C1N=Nc1cccc(C(=O)O)c1 (centres undefined)	LGR2 antag 60.7
C[C@@H]1CN([C@@H](C)CO)C(=O)c2cccc(NC(=O)CCCCCC(=O)Nc3ccccc3N)c2O[C@H]1CN(C)S(=O)(=O)c1cn(C)cn1	none (no result: LRH-1 inv ag, SRC2 inh, NCOA3 inh, NCOA1 inh)
CC(C)(C)OC(=O)NCc1ccc(CNC(=O)c2[nH]cnc2C(=O)NCC(=O)OCc2ccccc2)cc1	LGR2 antag 82
O=C(Nc1ccc(Cl)cc1)N[C@H]1CC[C@H](CCNC(=O)c2cc(Cl)cc(Cl)c2)O[C@@H]1CO	none (no result: LRH-1 inv ag, SRC2 inh, NCOA3 inh, NCOA1 inh)
